From PubChem BioAssay
EphB4 ephrin blk – EphB4-ephrin-B2 interaction antagonists, primary screen, biochemical, TNYL-RAW peptide probe, fluorescence polarization. inhibition, % at 7 µM. EphB4 LBD / TNYL-RAW-Alexa532 peptide. Ephrin type-B receptor 4 (Homo sapiens), P54760. 97,000 tested, 0.15% active;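 active = inhibition above the screen-wide mean inhibition plus 3 SD, cut at about 15% in these data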;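 also: 0% = DMSO wells and 100% = excess unlabeled TNYL-RAW peptide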
hDAT+cocaine – changed hDAT dopamine uptake under cocaine IC80, either direction, primary screen, cocaine antagonist project, cell-based, LLC-PK1 hDAT, [14C]-dopamine uptake, MLSMR. Sodium-dependent dopamine transporter (Homo sapiens), Q01959. LLC-PK1 hDAT cells, [14C]-dopamine uptake with cocaine IC80; actives deviate in either direction. B-score at 10 µM. 110,000 tested, 1.3% active;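 active = Z score or B-score, a plate-position-corrected score, falls beyond the plate's 99.7% confidence bounds, in either direction; inactive = both scores lie inside the 99.7% bounds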;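 also: scored against the spread of the other compound wells on the same plate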
D1 allo mod – D1 CRE-luciferase signal change, two-sided – cell-based, HEK293 D1, dopamine EC30, D1 allosteric modulator project, primary screen; dopamine EC30 potentiation; actives deviate in either direction; B-score at 10 µM; 58,000 tested, 5.9% active;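 active = luminescence count or its row- and column-corrected plate score outside the 99.7% band of the plate's sample wells, on either side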
Target sequence (P21728 whole entry, looked up): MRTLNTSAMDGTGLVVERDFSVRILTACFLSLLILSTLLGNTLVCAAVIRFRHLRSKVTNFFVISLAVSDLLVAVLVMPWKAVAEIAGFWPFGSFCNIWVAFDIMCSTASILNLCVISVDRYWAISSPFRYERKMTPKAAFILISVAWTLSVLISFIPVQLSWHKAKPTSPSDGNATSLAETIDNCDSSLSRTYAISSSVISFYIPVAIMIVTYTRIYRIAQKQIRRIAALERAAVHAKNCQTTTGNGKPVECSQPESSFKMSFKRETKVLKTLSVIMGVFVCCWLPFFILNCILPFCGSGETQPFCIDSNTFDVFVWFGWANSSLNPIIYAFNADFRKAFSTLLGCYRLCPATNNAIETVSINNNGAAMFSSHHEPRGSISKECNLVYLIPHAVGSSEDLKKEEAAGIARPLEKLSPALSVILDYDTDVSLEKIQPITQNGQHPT
D1 mod confirm – D1 receptor positive allosteric modulators, retest, confirmation, cell-based, HEK293 D1, CRE-luciferase, duplicate; shares compounds with D1 allo mod; dopamine EC30 potentiation; active compounds read high; luminescence at 10 µM; 2,200 tested, 88% active;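 active = luminescence in either of two replicates above the same-plate mean plus 3 SD of the low-dose dopamine control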
D1 no dopamine – D1 receptor agonism without dopamine, confirmation, mechanism study for D1 allosteric modulator project, cell-based, HEK293 D1, CRE-luciferase, secondary assay 1 | shares compounds with D1 allo mod | luminescence, no dopamine; active compounds read high | luminescence at 10 µM | 1,900 tested, 0.8% active; in the data active = luminescence above about 3900
Isoprot counter – isoproterenol response counter-screen activity for D1 modulators. shares compounds with D1 allo mod. 2,200 tested, 63% active. AID 647. calls only at 10 µM. HEK293 D1 CRE-luciferase, isoproterenol EC30 counter-screen;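 active = luminescence in either replicate above plate mean of wells with a partly effective reference agonist dose plus 3 SD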;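 also: isoproterenol raises cAMP through native beta-adrenoceptor Gs so signal bypasses D1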
Active calls of the source: *. Shown is part of a subset that was picked to be rich in hits.

What do the screens show for `CCCCCc1cc(=O)oc2c(C(CCN(CC)CC)c3ccc(N(C)C)cc3)c(OC)cc(OC)c12` (stereo unspecified)?
hDAT+cocaine: 0.19

What do the screens show for `Cc1cc(C)c(S(=O)(=O)N2CCC(C(=O)NCc3ccc(Cl)cc3Cl)CC2)c(C)c1`?
EphB4 ephrin blk: 5; hDAT+cocaine: 0.14

Results for CCOc1ccc(C(=O)OCc2nnc(-c3cccs3)o2)cc1OC ?
EphB4 ephrin blk: 4; hDAT+cocaine: 0.56; D1 allo mod: 15*; D1 mod confirm: 16352*; D1 no dopamine: 1560; Isoprot counter: active

How did COc1ccc(-c2nnc(-c3cccnc3)o2)cc1OC do in these assays?
EphB4 ephrin blk: -3; hDAT+cocaine: -0.055; D1 allo mod: 4.1*; D1 mod confirm: 8388*; Isoprot counter: active

What do the screens show for `O=C(NCc1cccs1)C1CC(c2ccccc2O)=NO1` (stereo unspecified)?
EphB4 ephrin blk: -2; D1 allo mod: 2.8*; D1 mod confirm: 6344*; D1 no dopamine: 1416; Isoprot counter: inactive

How did CCOc1ccc(C2=Nn3c(nnc3-c3ccc(OC)cc3)SC2)cc1 do in these assays?
EphB4 ephrin blk: 7; hDAT+cocaine: 0.52; D1 allo mod: 7.8*; D1 mod confirm: 11104*; D1 no dopamine: 1552; Isoprot counter: active

Results for C=CCNc1sc(C(=O)c2cccs2)c(N)c1C#N ?
hDAT+cocaine: -0.18; D1 allo mod: 16*; D1 mod confirm: 22248*; D1 no dopamine: 1616; Isoprot counter: active

Results for CCCOc1ccc(C(=O)Nc2ccc(N3CCN(C(C)=O)CC3)cc2)cc1 ?
EphB4 ephrin blk: -4; hDAT+cocaine: 0.2; D1 allo mod: 3*; D1 mod confirm: 6192; D1 no dopamine: 1528; Isoprot counter: inactive

How did O=C(NCCSc1c[nH]c2ccccc12)c1ccc2c(c1)OCO2 do in these assays?
hDAT+cocaine: -0.46

What do the screens show for `Cc1ccc(F)c(C2C3C=CCC(c4cccc(-c5ccc(N(C)C)cc5)c4)C3C(=O)N2Cc2ccccc2)c1` (stereo unspecified)?
hDAT+cocaine: -0.5

What do the screens show for `Nc1nc2n(n1)C(c1cccs1)CC(c1ccccc1)N2` (stereo unspecified)?
EphB4 ephrin blk: -10; hDAT+cocaine: -0.3; D1 allo mod: 14*; D1 mod confirm: 13800*; Isoprot counter: active

What do the screens show for `Cc1ccc(C(=O)COc2nc(C)cc(C)c2C#N)cc1`?
EphB4 ephrin blk: 2; hDAT+cocaine: -0.44

Results for OCC1OC(n2cnc3c(NCCc4ccccc4)ncnc32)C(O)C1O (stereo unspecified) ?
hDAT+cocaine: 0.97

How did Cn1ccnc1SCC(=O)Nc1ccccc1 do in these assays?
EphB4 ephrin blk: -7; hDAT+cocaine: -0.81

What do the screens show for `CCN(CCCNC(=O)c1cn(CC)c2ccc(S(=O)(=O)N(C)C)cc2c1=O)c1cccc(C)c1`?
EphB4 ephrin blk: -6; hDAT+cocaine: 1.7; D1 allo mod: 2.8

Results for O=C1N[C@H](C(=O)O)CS1 ?
hDAT+cocaine: -1.1

How did c1ccc(-c2nnc(Cn3c4ccccc4c4nc5ccccc5nc43)o2)cc1 do in these assays?
EphB4 ephrin blk: 13; D1 allo mod: 0.5

How did C=CCc1ccccc1OCCn1ccnc1 do in these assays?
EphB4 ephrin blk: 3; hDAT+cocaine: -0.85; D1 allo mod: 4.2*; D1 mod confirm: 15712*; D1 no dopamine: 1544; Isoprot counter: inactive

How did CCOC(=O)N1CCN(S(=O)(=O)c2cc(Br)cc3c2N(C(C)=O)C(C)C3)CC1 (stereo unspecified) do in these assays?
hDAT+cocaine: 1.8; D1 allo mod: 0.51

Results for COC(=O)CSc1nnc(-c2cccs2)n1-c1ccc(Cl)cc1 ?
EphB4 ephrin blk: -8; hDAT+cocaine: 0.73; D1 allo mod: 2.8*; D1 mod confirm: 9056*; Isoprot counter: active

How did CS(=O)(=O)c1ccc(-c2nn[nH]n2)cc1 do in these assays?
EphB4 ephrin blk: -4; hDAT+cocaine: 0.54; D1 allo mod: -0.62

How did CCn1c(SCC(=O)Nc2sc(C)c(C)c2C#N)nnc1C(C)C do in these assays?
EphB4 ephrin blk: -2; hDAT+cocaine: -0.36; D1 allo mod: 4.5*; D1 mod confirm: 5156; D1 no dopamine: 1684; Isoprot counter: inactive

How did Cc1ccccc1CN1CCN(CC2CC3C=CC2C3)CC1 (stereo unspecified) do in these assays?
EphB4 ephrin blk: -2; hDAT+cocaine: -0.024

Results for S=c1[nH]ncn1/N=C/c1ccccn1 ?
EphB4 ephrin blk: 6; hDAT+cocaine: 0.11

Results for CSCC[C@H](NC(=O)CCNC(C)=O)c1nc2ccccc2[nH]1 ?
EphB4 ephrin blk: -4; hDAT+cocaine: 0.93

Results for Cc1ccc(C(=O)NCCN2C3=NC[C@H](Cc4ccc(O)cc4)N3C[C@H]2Cc2ccc(O)cc2)cc1Br ?
hDAT+cocaine: 0.43

How did Cc1ccc(NC(=O)c2cc(C)on2)cc1 do in these assays?
EphB4 ephrin blk: -7; hDAT+cocaine: 1.4; D1 allo mod: -2.5

How did O=C(O)C[C@H]1c2ccc(C(F)(F)F)cc2S(=O)(=O)N1Cc1ccccc1 do in these assays?
hDAT+cocaine: -1.7

How did Nc1nc(CN2CCN(c3cccc(Cl)c3)CC2)nc(N2CCCc3ccccc32)n1 do in these assays?
EphB4 ephrin blk: 0; hDAT+cocaine: 0.026; D1 allo mod: 1.2

What do the screens show for `O=C(c1cc(-c2ccc3c(c2)OCO3)on1)N1CCN(c2ccccc2)CC1`?
EphB4 ephrin blk: 8; hDAT+cocaine: -2.4; D1 allo mod: 0.97

What do the screens show for `NC(=O)CC(NC(=O)Cc1ccc(Cl)cc1)c1ccc(NCc2ccccc2)c([N+](=O)[O-])c1` (stereo unspecified)?
hDAT+cocaine: -0.62

How did Cc1ccc(CC2CC(=O)N(c3nc4ccccc4n3C)C2=O)cc1 (stereo unspecified) do in these assays?
EphB4 ephrin blk: 1; hDAT+cocaine: 0.2

What do the screens show for `FC(F)(F)C(Oc1nc(Nc2ccc(Cl)cc2)nc(N2CCOCC2)n1)C(F)(F)F`?
EphB4 ephrin blk: 3; hDAT+cocaine: -0.37
